The source of these data is PubChem BioAssay (Tox21).

SMILES strings stand for the structures. Records with an inconclusive call do not appear. The source made the active and inactive calls. Calls come from the whole dose curve; as a rule, active = well fitted cell-killing curve with a large enough effect in the repeat runs; inconclusive = weak or mixed curves; inactive = flat fitted curve, though single readings scatter.
% is set by controls: 0 for no effect and ±100 for the full control effect.

The nature of this assay: qHTS RealTime-Glo MT Cell Viability Assay in HepG2 cells - 16 hour (AID 1224885). Note: nearly all actives have a fitted effect of over 50% in size. Particulars: RealTime-Glo luminescence; series mostly up to 76.8 µM; activity change, negative = cytotoxic: at the top concentration. The source says:
U.S. Tox21 Program National Center for Advancing Translational Sciences [NCATS] NIH Chemical Genomics Center [NCGC] U.S. Environmental Protection Agency [EPA] National Institutes of Environmental Health Sciences [NIEHS] National Toxicology Program [NTP] U.S. Food and Drug Administration [FDA] Tox21 Assay Overview: Measure of cell viability is critical in the cell-base assay. Analysis of cell viability is necessary for the characterization of cell responses to cytotoxic drugs and environmental stress. A RealTime-Glo MT Cell Viability Assay to monitor cell viability in real time of continues cell culture during 40 hours of compound treatment was used to screen Tox21 10K library compounds in HepG2 cells. The RealTime-Glo MT Cell Viability Assay is a nonlytic, homogeneous, bioluminescent method to measure cell viability in real time using a simple, plate-based method. The assay involves adding NanoLuc luciferase and a cell-permeant prosubstrate to cells in culture. Viable cells reduce the proprietary prosubstrate to generate a substrate for NanoLuc luciferase. This substrate diffuses from cells into the surrounding culture medium, where it is rapidly used by the NanoLuc Enzyme to produce a luminescent signal. The signal correlates with the number of viable cells, making the assay well suited for cytotoxicity studies.
Tox21 Assay Protocol Summary: The mixture of HepG2 cell suspension and reagents were dispensed at 600cells/6 ul/well in 1536-well tissue culture treated black solid bottom plates using a Multidrop dispenser. After the assay plates were incubated at a 37 C/5% CO2 incubator for 5 hours, 23 nL of compounds dissolved in DMSO, positive and negative controls was transferred to the assay plate by a pintool work station. The plates were incubated at 37 C for 40 hours. The luminescence intensity were measured at 0h, 8h, 16h, 24h, 32h and 40h time points using ViewLux plate reader during compound treatment.
Take `CN(C)CCCCCCN(C)C`: the “activity change, negative = cytotoxic” value is 2.06% (inactive).
In the case of `CC(=O)N[C@H]1[C@H]([C@H](O)[C@H](O)CO)OC(C(=O)O)=C[C@@H]1N=C(N)N`, the “activity change, negative = cytotoxic” value was 4.11% [at 35.3 µM] (inactive).
Take `CC(C)(N)C#N`: the “activity change, negative = cytotoxic” value was -1.37% (inactive).
`Cc1ccc(C(=O)c2ccccc2)cc1`: the “activity change, negative = cytotoxic” value was -10.8% (inactive).
Take `Cc1ccnc(NS(=O)(=O)c2ccc(N)cc2)n1`: the “activity change, negative = cytotoxic” value was -3.71% [at 35.3 µM] (inactive).
Take `C[C@H]1[C@H](NC(=O)/C(=N/OC(C)(C)C(=O)O)c2csc(N)n2)C(=O)N1S(=O)(=O)O` (stereo in doubt): the “activity change, negative = cytotoxic” value is 0.3% [at 35.3 µM] (inactive).
Turning to `COc1cc2c(cc1OC)-c1cc3ccc(OC)c(OC)c3c[n+]1CC2`, the “activity change, negative = cytotoxic” value is -10.8% (inactive).
The result for `O=C(CO)[C@@H](O)[C@H](O)[C@@H](O)CO` reads 2.16% [at 35.3 µM] (inactive); that for `CO[C@@]1(NC(=O)C(C(=O)O)c2ccc(O)cc2)C(=O)N2C(C(=O)O)=C(CSc3nnnn3C)CO[C@@H]21` (stereo not given in full), 1.68% [at 35.3 µM] (inactive).
On to `CC(=O)Oc1cccc(C)c1`, for which the “activity change, negative = cytotoxic” value is 0.94% [at 35.3 µM] (inactive).
As for `C=CC(=O)OCCCl`, the “activity change, negative = cytotoxic” value was 3.25% (inactive).
For `Cc1ccccc1N=C(N)N=C(N)N`, the “activity change, negative = cytotoxic” value was 3.15% (inactive).
Take `CCCc1ncc(C[n+]2ccccc2C)c(N)n1`: the “activity change, negative = cytotoxic” value is 5.14% [at 35.3 µM] (inactive).
The result for `NC(=O)Cc1cccc2ccccc12` reads -0.715% (inactive); that for `CCCCOCCOC(=O)COc1cc(Cl)c(Cl)cc1Cl`, 4.86% (inactive).
Turning to `CC(COc1ccccc1)NN` (stereo not given), the “activity change, negative = cytotoxic” value is 0.518% [at 35.3 µM] (inactive).
`c1ccc2sc(SN3CCOCC3)nc2c1`: the “activity change, negative = cytotoxic” value was 1.08% [at 35.3 µM] (inactive).
For the molecule `CC(C)C(=O)OC(=O)C(C)C`, the “activity change, negative = cytotoxic” value is 0.431% (inactive).
The result for `COc1ccccc1OCC1CNC(=O)O1` (stereo not given) reads 5.49% [at 35.3 µM] (inactive); that for `CCCCCCCCN1CCCC1=O`, 3% (inactive); that for `C1CCC2(CCCCO2)OC1`, 4.32% (inactive).
Take `CC[C@H]1OC(=O)[C@H](C)[C@@H](O[C@H]2C[C@@](C)(OC)[C@@H](O)[C@H](C)O2)[C@H](C)[C@@H](O[C@@H]2O[C@H](C)C[C@H](N(C)C)[C@H]2O)[C@](C)(OC)C[C@@H](C)C(=O)[C@H](C)[C@@H](O)[C@]1(C)O`: the “activity change, negative = cytotoxic” value was 1.34% (inactive).
On to `CCCCOC(=O)CCC(C)=O`, for which the “activity change, negative = cytotoxic” value is 4.18% (inactive).
Turning to `COc1c(N2CCNC(C)C2)c(F)cc2c(=O)c(C(=O)O)cn(C3CC3)c12` (stereo not given), the “activity change, negative = cytotoxic” value is 3.97% [at 35.3 µM] (inactive).
For the molecule `CC1(C)[C@@H]2CC[C@@]1(C)[C@H](O)C2`, the “activity change, negative = cytotoxic” value is 1.28% (inactive).
`C=C(C)C(=O)OCC(O)CO` (stereo not given): the “activity change, negative = cytotoxic” value is -1.15% [at 35.3 µM] (inactive).
As to `C[N+]1(C)CCCC(OC(=O)C(O)(c2ccccc2)c2ccccc2)C1` (stereo not given), the “activity change, negative = cytotoxic” value is 1.33% [at 35.3 µM] (inactive).
As to `CC1=CCC(O)(C(C)C)CC1` (stereo not given), the “activity change, negative = cytotoxic” value was 1.08% (inactive).
`CC(=O)c1cnccn1`: the “activity change, negative = cytotoxic” value was 1.79% (inactive).
In the case of `[Ca+2]`, the “activity change, negative = cytotoxic” value was 1.02% (inactive).
As to `C[C@H]1C[C@H]2[C@@H]3CCC4=CC(=O)C=C[C@]4(C)[C@H]3C(=O)C[C@]2(C)[C@@]1(O)C(=O)CO`, the “activity change, negative = cytotoxic” value was -2.18% [at 35.3 µM] (inactive).
With `O=C1NC(=O)C2CC=CCC12` (stereo not given), the “activity change, negative = cytotoxic” value was 2.33% (inactive).
For `CCCCc1ccc2c(n1)[C@@H](c1ccc(OC)cc1C[C@H](C)C(=O)O)[C@H](C(=O)O)[C@H]2c1ccc2c(c1)OCO2`, the “activity change, negative = cytotoxic” value is 6.38% (inactive).
As to `C=CCCCCCCCCC(=O)OCC`, the “activity change, negative = cytotoxic” value was -0.158% (inactive).
As for `COc1cc(C(=O)OC(COCCC(C)C)CN2CCOCC2)cc(OC)c1OC` (stereo not given), the figure is 1.35% [at 35.3 µM] (inactive); as for `NCCCC[C@H](N[C@@H](CCc1ccccc1)C(=O)O)C(=O)N1CCC[C@H]1C(=O)O`, 2.2% [at 35.3 µM] (inactive).
Take `Cc1cccc(C)c1NC(=O)CC12CCCN1CCC2`: the “activity change, negative = cytotoxic” value was 7.26% [at 35.3 µM] (inactive).
For the molecule `C[C@@H]1C[C@H]2[C@@H]3C[C@H](F)C4=CC(=O)C(Cl)=C[C@]4(C)[C@@]3(F)[C@@H](O)C[C@]2(C)[C@@]1(O)C(=O)CO`, the “activity change, negative = cytotoxic” value is -11.4% [at 35.3 µM] (inactive).
With `CC1OC1C1CCC2(C)OC2C1` (stereo not given), the “activity change, negative = cytotoxic” value is 1.78% (inactive).
Regarding `CC(=O)O[C@@]12CO[C@@H]1C[C@H](O)[C@@]1(C)C(=O)[C@H](O)C3=C(C)[C@@H](OC(=O)[C@H](O)[C@@H](NC(=O)OC(C)(C)C)c4ccccc4)C[C@@](O)([C@@H](OC(=O)c4ccccc4)[C@H]21)C3(C)C`, the “activity change, negative = cytotoxic” value is -15.3% [at 35.3 µM] (inactive).
